Counter-ions that a name gives are not always drawn. Unmarked numbers belong to inactive results.
Assays:
Details in all cases: 20 µM
[1] = test system: Salmonella enterica typhimurium; assay: growth AUC normalised to DMSO control (fraction of control); higher = less growth inhibition, active = hit call of the paper
Method in brief: (§1)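 Pathogens passaged twice anaerobically were inoculated at a starting OD578 of 0.01 into pre-reduced mGAM plates with drug at 20 μM and 1% DMSO, sealed with breathable membranes. Haemophilus parainfluenzae medium was supplemented with hemin and NAD. OD578 was read hourly for 24 h, with three biological replicates. Growth-curve AUC was computed by the trapezoidal rule up to the exponential-to-stationary transition and normalised to DMSO controls on the same plate.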

Shigella flexneri = assay: as above
Method in brief: as §1

Vibrio cholerae = assay: as above
Method in brief: as §1

[2] = test system: Yersinia pseudotuberculosis; assay: as above
Method in brief: as §1

P. vulgatus RND KO = assay: growth AUC normalised to DMSO control (median) (fraction of control); higher = less growth inhibition, active = hit call of the paper
Method in brief: (§2)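 Each strain went through two overnight passages under anaerobic conditions before growth in mGAM in 96-well plates, starting at OD578 0.01, with each compound from the approved-drug library at 20 μM and 1% DMSO. Inside an anaerobic incubator, OD578 was recorded every hour for 24 h. Growth curves were cut off at entry into stationary phase, and the area under the curve was calculated by the trapezoidal rule and normalised to vehicle wells on the same plate. Reported values are medians of three biological replicates.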

P. vulgatus WT = assay: as above
Method in brief: as §2

[3] = test system: S. enterica typhimurium WT; assay: as above
Method in brief: as §2

[4] = test system: S. enterica typhimurium tolC KO; assay: as above
Method in brief: as §2
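Wherever growth AUC normalised to DMSO control (median) is given: active when median AUC fell below 0.1.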

SMILES	growth AUC normalised to DMSO control [1]	growth AUC normalised to DMSO control (Shigella flexneri)	growth AUC normalised to DMSO control (Vibrio cholerae)	growth AUC normalised to DMSO control [2]	growth AUC normalised to DMSO control (P. vulgatus RND KO)	growth AUC normalised to DMSO control (P. vulgatus WT)	growth AUC normalised to DMSO control [3]	growth AUC normalised to DMSO control [4]
N=C(N)NCc1cccc(I)c1 [Iobenguane sulfate]	1.03	1.03	1.06	1.01	1.09	1.1	1.01	1
CCCc1cc(C(N)=S)ccn1 [Prothionamide]	1	1	1.01	1	0.988	0.997	0.987	0.981
CC1c2cccc(O)c2C(O)=C2C(=O)C3(O)C(O)=C(C(N)=O)C(=O)C(N(C)C)C3C(O)C21 (stereo not given) [Doxycycline hydrochloride]	0.00452 (active)	0.00494 (active)	0.018 (active)	0.0395 (active)	0.012 (active)	0.00631 (active)	0.00375 (active)	0.00276 (active)
c1ccc(CN(CC2=NCCN2)c2ccccc2)cc1 [Antazoline hydrochloride]	0.999	1.01	1.01	1	1.03	1.05	0.996	1
CCN(CC)CCOC(=O)C1(c2ccc([N+](=O)[O-])cc2)CCCC1 [Nitrocaramiphen hydrochloride]	0.993	0.993	0.974	0.996	1.03	1.05	1	1
CC1CCc2c(N3CCC(O)CC3)c(F)cc3c(=O)c(C(=O)O)cn1c23 (stereo not given) [Nadifloxacin]	0.00794 (active)	0.0399 (active)	0.0237 (active)	0.0176 (active)	0.0102 (active)	0.00997 (active)	0.0247 (active)	0.00372 (active)
O=C(O)CCNC(=O)c1ccc(/N=N/c2ccc(O)c(C(=O)O)c2)cc1 [Balsalazide disodium salt]	1.03	1.03	1.05	1	1.02	1.08	0.996	1.02
CCCCCN(C)CCC(O)(P(=O)(O)O)P(=O)(O)O [Ibandronate sodium]	0.982	0.98	0.992	1.01	0.998	1.01	0.99	1
C[C@@H](O)[C@H]1C(=O)N2C(C(=O)O)=C(S[C@@H]3CN[C@H](C(=O)N(C)C)C3)[C@H](C)[C@H]12 [Meropenem]	0.00502 (active)	0.0408 (active)	0.844	0.0586 (active)	0.0122 (active)	0.0155 (active)	0.00861 (active)	0.00577 (active)
Cc1nnc(NS(=O)(=O)c2ccc(N)cc2)s1 [Sulfamethizole]	0.985	0.98	0.978	1.01	1	1	0.978	0.984
C[N+](C)(CCOc1ccccc1)Cc1ccccc1.O=C([O-])c1cc2ccccc2cc1O [Bephenium hydroxynaphthoate]	1.05	1.04	1.03	1.03	0.998	0.991	0.989	0.977
CC(=O)Oc1cc(C(F)(F)F)ccc1C(=O)O [Triflusal]	0.964	0.949	0.959	0.954	0.979	1	0.995	0.955
O=C1CN(/N=C/c2ccc(-c3ccc([N+](=O)[O-])cc3)o2)C(=O)N1 [Dantrolene sodium salt]	1.04	0.97	0.948	0.986	1.04	1.03	1.02	0.825
CCCSc1ccc2[nH]c(NC(=O)OC)nc2c1 [Albendazole]	1	1.03	0.99	0.993	1.03	1.07	0.999	1
CC(N/C(=N\C#N)Nc1ccncc1)C(C)(C)C (stereo not given) [Pinacidil monohydrate]	0.991	1	0.998	0.982	1.07	1.06	1.01	0.976
Nc1ncnc2c1ncn2C1OC(COP(=O)(O)O)C(O)C1O (stereo not given) [Adenosine 5'-monophosphate monohydrate]	0.999	0.986	0.981	1	0.977	0.984	0.992	0.995
CCC1(c2ccccc2)NC(=O)N(C)C1=O (stereo not given) [Mephenytoin]	1.01	0.997	1.02	1.01	1	1.03	1	1
CC(C)(Oc1ccc(C2CC2(Cl)Cl)cc1)C(=O)O (stereo not given) [Ciprofibrate]	1.01	0.998	0.997	0.995	0.973	0.961	0.992	0.993
CCCCOc1cc(C(=O)NCCN(CC)CC)c2ccccc2n1 [Dibucaine]	1	1.03	1.03	1.05	1.04	1.01	1.01	0.993
COc1ccc(-c2cc(=S)ss2)cc1 [Anethole-trithione]	1.02	1.05	0.91	1.19	1.02	1.04	0.985	0.91
Nc1ccn([C@@H]2O[C@H](CO)[C@@H](O)[C@@H]2O)c(=O)n1 [Cytarabine]	1	0.998	1	0.986	0.993	0.989	0.998	0.997
c1ccc(CC2=NCCN2)cc1 [Tolazoline hydrochloride]	1.01	1.02	1.02	1.01	1.02	1.07	0.987	1.01
CC(=O)OC(C)C[N+](C)(C)C (stereo not given) [Methacholine chloride]	0.992	0.939	0.99	0.983	0.991	1	0.991	1
CC(C[N+](C)(C)C)OC(N)=O (stereo not given) [Bethanechol chloride]	1	1.01	1.02	0.986	0.982	0.997	1	0.993
Cc1oncc1C(=O)Nc1ccc(C(F)(F)F)cc1 [Leflunomide]	0.989	0.988	0.914	1	0.957	1	0.996	0.896
COC(=O)[C@@H]1[C@H]2C[C@H]3c4[nH]c5ccccc5c4CCN3C[C@@H]2CC[C@@H]1O [Yohimbine hydrochloride]	0.984	0.958	0.969	1	0.984	1.01	1	1
CCCc1nc2c(C)cc(-c3nc4ccccc4n3C)cc2n1Cc1ccc(-c2ccccc2C(=O)O)cc1 [Telmisartan]	1	1.02	1.02	1.01	0.852	0.897	0.996	0.995
CC(C)(C)NC(=O)[C@@H]1C[C@@H]2CCCC[C@@H]2CN1C[C@@H](O)[C@H](Cc1ccccc1)NC(=O)[C@H](CC(N)=O)NC(=O)c1ccc2ccccc2n1 [Saquinavir mesylate]	1.01	1.02	1.04	1.03	0.859	0.89	1.02	1
Cc1c(N(C)CS(=O)(=O)O)c(=O)n(-c2ccccc2)n1C [Dipyrone sodium salt]	1.02	1.03	1.09	1.02	0.999	0.996	1.01	0.999
COc1ccc(-c2cc(=O)c3c(O)cc(O[C@@H]4O[C@H](CO[C@@H]5O[C@@H](C)[C@H](O)[C@@H](O)[C@H]5O)[C@@H](O)[C@H](O)[C@H]4O)cc3o2)cc1O [Diosmin]	0.988	0.96	0.971	0.975	0.997	0.991	1	0.996

From the supplement of paper PMC12350171
